Source: the supplement of paper PMC6555819

What was measured:
Assay in all cases: PBM binding z-score (relative to random genomic background probes); higher = stronger binding; sequences stand for … in GC…GCGATTGACAGCGTAGAATGAAGG
[1] = test system: RARb homodimer (NR concentration 270 nM)
Procedure, shortened: (§1)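 Ligand-free nuclear receptor dimers were applied to custom Agilent 4×180K protein-binding microarrays whose double-stranded probes carried direct-repeat seeds, single-nucleotide variants, half-site ablations and random human genomic background sequences in 34-nt variable regions. Incubation lasted 1 h. Binding z-scores were computed against the random background probes from regression-normalized fluorescence.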

[2] = test system: RARg:RXRa (NR concentration 270 nM, RXRa partner concentration 90 nM)
Procedure, shortened: as §1

[3] = test system: RARg homodimer (NR concentration 270 nM)
Procedure, shortened: as §1

[4] = test system: RXRa DBDmut IVT, anti-RXR (DBD mutation: RXRa K156A/R161A, NR concentration 90 nM)
Procedure, shortened: as §1

[5] = test system: RXRa homodimer (NR concentration 180 nM)
Procedure, shortened: as §1

[6] = test system: THRa:RXRa (NR concentration 90 nM, RXRa partner concentration 90 nM)
Procedure, shortened: as §1

[7] = test system: THRa homodimer (NR concentration 90 nM)
Procedure, shortened: as §1

[8] = test system: VDR homodimer (NR concentration 270 nM)
Procedure, shortened: as §1

Sequence	PBM binding z-score [1]	PBM binding z-score [2]	PBM binding z-score [3]	PBM binding z-score [4]	PBM binding z-score [5]	PBM binding z-score [6]	PBM binding z-score [7]	PBM binding z-score [8]
CCGACTGGGCCACGAAAGGTCATTGATTCAGTGA	4.83	4.59	4.35	0.758	4.99	3.87	0.668	1.78
GCTGCTAGGCCAGGTTGGTCAGCTAACGGGTACG	6.85e-05	-0.5	-0.124	-0.332	-0.773	-0.787	-1.23	-0.861
CAAAGTAGGTCACAGAGGTCAAAGTCCGTGCGTA	5.68	7.42	8.01	3.36	8.08	4.51	2.42	6.6
TGAATGAGGTTATAAGATCAGGCAACGTTGCAAA	0.151	1.57	0.908	0.405	2.11	1.85	0.127	0.105
CCTTACGGGTCACGAGGTTATGGCACGACGAGCG	3.8	6.05	5.55	1.3	6.91	3.72	1.19	1.71
CAAGCTAGGTCACCGGAAGGTCAAAGTCCGCATG	5.19	8.48	7.81	1.93	6.91	4.5	2.79	3.87
TCTTCTAGATCAGCAGGTTAAGAAAGCTGGCCAA	-0.301	0.12	0.0708	0.571	0.331	0.17	-0.696	-0.431
AGAATGAGGTTATTAAGATCAGGGATTTGCGGTC	0.902	1.19	1.05	1.96	1.76	2.29	0.681	1.2
CAGCCTAGCTCAGGGCCAGTATAGGAGGAACGTT	-0.467	-0.693	-0.422	-0.824	-0.971	-0.848	-0.716	-0.754
CCGAGGAGGTTATGGGGCATTCAGGCAACGGTGA	1.31	1.42	0.885	0.0755	1.95	1.25	0.438	0.25
CCTGCTAGGTCATGGTCAGTTAATCTACAGTATG	3.11	4.04	5.07	2.12	3.12	3.23	1.57	0.435
GGGACGAGGGCAAGTTGATAGCAGAGTTTGATGG	1.99	1.89	2.46	2.62	1.06	1.61	0.723	2.05
CGAACTAGGACATTGACAGGACAGTGAATAGTAA	0.469	0.496	0.642	0.451	-0.322	0.858	0.623	0.546
TGAATCAGGTTATAAGATCAGGGAACGTTGCAAA	-0.228	0.24	0.42	-0.671	0.358	0.505	-0.129	0.0493
ATTTGTAGGTTAGCTGGGGTCATTCAGACTAGGC	4.03	4.33	2.95	2.56	5.57	5.34	3.84	4.65
GCTTACGGGTCAAAGATTATAGCATGAATAGAAT	2.21	4.65	4.34	2.38	5.43	2.21	-0.519	0.811
AATATAGGGTCATCGTAGGCCAGAGTACGCACAG	3.83	5.9	5.5	3.83	6.83	4.67	2.3	3.76
